In the supplement of paper PMC7695840:
Where a name gives a salt, the structure may show the parent alone.

Assays:
[1] = system: Staphylococcus aureus MW2 delta-mecA (mecA-); assay: normalized GFP fluorescence (growth of mecA- strain) (fraction of control range); higher = more growth of mecA- strain; details: compound concentration: 150 uM; cefoxitin: subinhibitory; fluorescent label: GFP
Method in brief: (§1)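 S. aureus MW2 cells, pre-induced, were used as a 1:1 mix of a DsRed strain carrying the gene and a GFP strain lacking it, in LB with a subinhibitory antibiotic dose set each day. At 5 µL/well they were placed onto 150 μM compound (1.5% DMSO) in 1536-well plates, one replicate, and kept unshaken for 20 h at 37 °C, 90% humidity. After DsRed (540/590) and GFP (485/520) reads scaled per plate to single-strain control medians, plates with high untreated ratios and rows with DsRed/GFP >10 were excluded.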

[2] = system: Staphylococcus aureus MW2 (mecA+); assay: normalized DsRed fluorescence (growth of mecA+ strain) (fraction of control range); higher = more growth of mecA+ strain; details: compound concentration: 150 uM; cefoxitin: subinhibitory; fluorescent label: DsRed
Method in brief: as §1

SMILES | normalized GFP fluorescence [1] | normalized DsRed fluorescence [2]
COc1cc(N)c(Cl)cc1C(=O)NC1CCN(CCCOc2ccc(F)cc2)CC1OC (stereo not drawn) | 0.458 | 0.643
CCNC(=O)CCC/C=C\C[C@@H]1[C@@H](/C=C/[C@@H](O)CCc2ccccc2)[C@H](O)C[C@@H]1O [Bimatoprost] | 0.224 | 0.865
CCCCCCCN(CC)CCCC(O)c1ccc(NS(C)(=O)=O)cc1 (stereo not drawn) [Ibutilide fumarate] | 0.723 | 0.737
O=S(=O)(O)NC1CCCCC1 | 0.457 | 0.493
S=c1[nH]cnc2nc[nH]c12 | 0.195 | 0.762
CCN1CCCC(OC(=O)C(c2ccccc2)c2ccccc2)C1 (stereo not drawn) | 0.427 | 0.501
CC(C(=O)O)c1cccc(Oc2ccccc2)c1 (stereo not drawn) | 0.136 | 0.467
C[C@@H]1CC(=O)NN=C1c1ccc(NN=C(C#N)C#N)cc1 [Levosimendan] | 0.00346 | 0.512
Nc1ccc(S(=O)(=O)c2ccc(N)cc2)cc1 | 0.296 | 0.89
CC(CN(C)C)CN1c2ccccc2CCc2ccccc21 (stereo not drawn) | 0.0825 | 1.55
CC(C)(C)NC[C@H](O)COc1ccccc1C1CCCC1 | 0.435 | 0.586
CN1CCC(=C2c3ccccc3C=Cc3ccccc32)CC1 | 0.0037 | 1.31
CC[C@]1(O)C[C@@H]2CN(CCc3c([nH]c4ccccc34)[C@@](C(=O)OC)(c3cc4c(cc3OC)N(C)[C@H]3[C@@](O)(C(=O)OC)[C@H](OC(C)=O)[C@]5(CC)C=CCN6CC[C@]43[C@@H]65)C2)C1 [Vinblastine] | 0.0776 | 0.851
C[C@H](Cc1cc2c(c(C(N)=O)c1)N(CCCO)CC2)NCCOc1ccccc1OCC(F)(F)F [Silodosin (Rapaflo)] | 0.269 | 1.1
